Compound activity deposited in PubChem BioAssay by National Center for Advancing Translational Sciences (NCATS).
ELG1 genotoxic = qHTS screen for small molecules that induce genotoxicity in human embryonic kidney (HEK293T) cells expressing luciferase-tagged ELG1. Potency, µM (titrated, usually from 46 µM), without a hit: at the top dose activity change, positive = activation, actives largely listed as activators. actives 1.3% (n = 330,000). HEK293T ELG1-luciferase reporter, luminescence, 16 h. AID 504466, 2011; note: % of control where 0% means no effect; nearly all actives have a fitted effect of over 60% in size
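Luminescence read-out: rising ELG1-luciferase signal, reflecting elevated ELG1 protein under genetic stress, flags genotoxic compounds. Cells were treated for 16 hr at 37 °C before ONE-Glo detection.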
NPC1 promoter act = qHTS Assay for NPC1 Promoter Activators; Potency, µM (top dose mostly 9.22 µM), for inactives: at the highest dose activation, usual class: activators; AID 485313, 2010; Huh7 NPC1 promoter luciferase reporter, 24 h; actives 2.4% (n = 320,000); note: % of control where 0% means no effect; nearly all actives have a fitted effect of over 60% in size
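Cells: Huh7 expressing luciferase under the NPC1 promoter, 1500/well. Seeded 2 h, compound added, incubated 24 h at 37 °C. Luciferase reagent, 10 min ambient, then luminescence.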
Rab9 promoter act = qHTS Assay for Rab9 Promoter Activators | Potency, µM (doses to about 9.22 µM), inactives show at the highest dose activation, negative = inhibition, actives largely listed as activators | Huh7 Rab9 promoter-luciferase reporter, luminescence, 24 h | actives 2.8% (n = 320,000) | AID 485297, 2010; note: % of control where 0% means no effect; nearly all actives have a fitted effect of over 60% in size
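Steps: seed 1500 Huh7 Rab9-luc cells per well, rest 2 h at 37 °C; add compound in DMSO; incubate 24 h; add luciferase reagent, 10 min ambient; read luminescence.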
Luc counter = Counterscreen for Luciferase (Kinase-Glo TM) Inhibition; Potency, µM (series often up to 38.3 µM), for the others: top-dose activity change, negative = inhibition, hits mostly inhibitors; actives 0.28% (n = 200,000); AID 1379, 2008; Kinase-Glo luciferase, ATP luminescence, 8 min; note: % is set by controls: 0 for no effect and ±100 for the full control effect; nearly all actives have a fitted effect of over 60% in size
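Kinase-Glo luciferase light output from ATP and luciferin was measured with 10 uM ATP, within the enzyme's linear range. Buffer: 50 mM imidazole pH 7.2, 50 mM KCl, 7 mM MgCl2, 0.01% Tween 20, 0.05% BSA; luminescence read after 8 min at ambient temperature.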
SMN2 splice up = qHTS Assay for Enhancers of SMN2 Splice Variant Expression | HEK293 SMN2-luciferase splicing reporter, luminescence, 30-36 h | Potency, µM (top dose mostly 46.1 µM), inactives show top-dose activity change, positive = activation, usual class: activators | actives 2.8% (n = 210,000); note: % of control where 0% means no effect; nearly all actives have a fitted effect of over 55% in size
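HEK293 cells carry an SMN2 minigene-luciferase reporter in which exon 7 inclusion puts luciferase in frame. Cells were seeded at 2000 cells/well, attached for 10-12 hours, then exposed to compounds for 30-36 hours at 37C before ONE-Glo luminescence.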
FLuc counter = qHTS profiling assay for firefly luciferase inhibitor/activator using purifed enzyme and Km concentrations of substrates (counterscreen for miR-21 project). Luciferin 4-monooxygenase (Photinus pyralis), P08659. actives 6.9% (n = 360,000). purified FLuc, Km substrates, luminescence inhibition. Potency, µM (highest dose often 57.5 µM), without a hit: at the highest dose activity change, negative = inhibition, usual class: inhibitors. AID 588342, 2011;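 note: plate controls were vehicle for no effect and reference inhibitor for full effect; nearly all actives have a fitted effect of over 55% in size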
Target sequence (P08659 whole entry, looked up): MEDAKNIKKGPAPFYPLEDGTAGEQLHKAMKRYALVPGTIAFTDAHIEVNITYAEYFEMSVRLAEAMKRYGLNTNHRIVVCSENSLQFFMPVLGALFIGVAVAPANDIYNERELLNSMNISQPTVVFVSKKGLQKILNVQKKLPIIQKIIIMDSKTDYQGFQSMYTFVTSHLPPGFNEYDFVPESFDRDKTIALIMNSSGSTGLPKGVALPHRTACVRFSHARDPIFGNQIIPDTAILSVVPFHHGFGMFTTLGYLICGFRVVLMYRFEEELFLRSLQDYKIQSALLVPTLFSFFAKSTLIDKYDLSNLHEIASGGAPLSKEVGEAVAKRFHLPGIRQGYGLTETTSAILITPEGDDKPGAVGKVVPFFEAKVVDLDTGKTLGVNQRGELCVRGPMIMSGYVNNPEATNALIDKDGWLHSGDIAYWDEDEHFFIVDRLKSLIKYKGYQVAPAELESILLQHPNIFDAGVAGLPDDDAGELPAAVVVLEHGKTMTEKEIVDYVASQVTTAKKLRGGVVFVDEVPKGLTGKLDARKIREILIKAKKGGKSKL
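Purified P. pyralis luciferase, 10 nM final, with Km-level 10 uM D-luciferin and 10 uM ATP in 50 mM Tris acetate pH 7.5, 10 mM Mg acetate, 0.01% Tween-20, 0.05% BSA; 6-point qHTS titration about 60 µM downward; luminescence read.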
* = called active by the depositor; ? = inconclusive; . = not tested or not shown; [ ] = another dose, or the depositor's remark. An excerpt weighted towards active compounds, which were near 7.5% of everything screened. Calls come from the whole dose curve; as a rule, active = well fitted curve in the direction sought with a large enough effect; inconclusive = small, poorly fitted or top-dose-only effect, or another doubt; inactive = no such curve, though single readings can be large; an effect the other way counts as inactive or inconclusive. Potency is the fitted concentration of half-maximal effect.

SMILES	ELG1 genotoxic	NPC1 promoter act	Rab9 promoter act	Luc counter	SMN2 splice up	FLuc counter
COc1cccc(CNC(C)(C)CO)c1OCc1ccc(Cl)cc1	-8%	-2%	-5%	-2%	-17%	6%
CC1=CN2C(=N)/C(=C/c3ccc([N+](=O)[O-])o3)C(=O)N=C2S1	-14%	-30%	-54%	-7%	-39%	13µM*
CSc1ccc(C2c3[nH]c4ccccc4c3CCN2C(=O)c2ccnn2C)cc1 (stereo unspecified)	16%	11%	3.5µM*	-2%	.	11µM*
COc1ccc(C(=O)Nn2cnc3scc(-c4cccs4)c3c2=O)c(O)c1	7.3µM*	2.8µM*	2.5µM*	1%	13µM*	15µM*
Cc1ccccc1-c1cc(-c2ccccc2O)on1	?	?	?	-26%	7.1µM*	1.9µM*
c1ccc2oc(-c3ccc(Nc4nc(N5CCCC5)nc(N5CCOCC5)n4)cc3)nc2c1	1%	-3%	-5%	-1%	.	-3%
Clc1ccc(-c2cnc3ccccc3n2)cc1	?	3.2µM*	4µM*	-7%	13µM*	4.8µM*
O=C(CSc1nnc(-c2ccco2)n1Cc1ccccc1)c1ccccc1	?	4.5µM*	1.4µM*	-2%	7%	12µM*
Cc1ccc(-c2cc(C(=O)NCc3ccccn3)c3ccccc3n2)cc1C	-4%	19%	23%	-13%	13µM*	1.5µM*
Cc1cc(Cl)ccc1NC(=O)CN1C(=O)C(=O)N(C2CCCC2)C1=O	2%	-3%	1%	.	.	6%
O=C(c1ccccc1)N1CCSc2sccc2C1=O	-12%	?	?	-3%	-14%	24µM*
C=CC(=O)CC	.	.	.	.	6%	.
CN(C)Cc1nc(-c2cn(C)c3ccccc23)no1	.	.	.	.	-13%	.
COc1ccc2oc(=O)c(-c3nc(-c4cccs4)no3)cc2c1	.	.	.	.	.	1%
O=C(O)c1ccc2c(c1)C(=O)N(c1cccc(C(=O)/C=C/c3ccccc3)c1)C2=O	4%	4%	-8%	-3%	.	2.7µM*
CCn1nnnc1SCC(=O)Nc1nnc(C(C)C)s1	5%	-2%	-5%	-3%	0.4µM*	5%
CCC(=O)Nc1cccc(C2=NOC3(C2)C[C@@H](C(N)=O)N(C(=O)COc2ccc(Cl)cc2)C3)c1 (stereo partly specified)	3%	-5%	-4%	.	.	-4%
COC(=O)c1cc(Nc2nc3ccccc3nc2NS(=O)(=O)c2ccc(C)cc2)ccc1Cl	.	.	.	.	-2%	19µM*
CC(=O)NC1=NN(C(C)=O)C(c2ccco2)S1 (stereo unspecified)	-1%	-3%	0%	.	.	-1%
COC(=O)c1c(C)[nH]c(C(=O)/C=C/c2ccccc2)c1C	12µM*	2.2µM*	1.4µM*	-3%	2.2µM*	0.48µM*
COc1cccc(Nc2nc(-c3sc(NC(=O)c4ccccc4)nc3C)cs2)c1	-7%	0%	-1%	-5%	-59%	19µM*
O=C(CCc1nc2ccccc2s1)c1ccccc1	13%	28%	?	-1%	24%	15µM*
O=C(O)Cc1[nH]cnc1C(=O)O	.	.	.	-8%[7.66 µM]	-2%[9.22 µM]	.
COc1ccc2oc(=N)c(C(=O)Nc3ccccc3)cc2c1	?	?	3.2µM*	-16%	13µM*	0.95µM*
CCC(NC(=O)Nc1cc(Cl)ccc1OC)c1c(-n2cccc2)sc2c1CCN(C)C2 (stereo unspecified)	.	.	.	.	.	-14%
SMILES	ELG1 genotoxic	NPC1 promoter act	Rab9 promoter act	Luc counter	SMN2 splice up	FLuc counter
Cc1ccc(-c2nn(-c3ccccc3)cc2C(=O)NCC2CCCO2)cc1 (stereo unspecified)	-3%	0%	0%	.	.	13µM*
O=C(Nc1sc2c(c1C(=O)O)CCC2)c1cccs1	8%	17%	28%	-23%	?	17µM*
CC(=O)Nc1nc(C)c(-c2csc(Nc3ccccn3)n2)s1	8%	3.5µM*	1.6µM*	-7%	13µM*	11µM*
OC1CCN(c2c3c(nc4cc(-c5ccc(Cl)cc5)nn24)CCC3)CC1	-1%	-2%	1%	1%	-12%	?
O=C1OCCC1Sc1nnc(-c2ccc3c(c2)OCO3)o1 (stereo unspecified)	-1%	-4%	-2%	-3%	-28%	9.5µM*
C=CCNc1oc(-c2ccc(Cl)cc2)nc1C#N	-1%	.	.	.	.	.
Cc1nc2ccccn2c1C(=O)/C=C/c1cccc([N+](=O)[O-])c1	-27%	-28%	-43%	1%	-69%	-5%
CN(C)S(=O)(=O)Nc1ccc(-c2cn3ccsc3n2)cc1	.	.	.	.	.	27µM*
COc1ccc(CC2SC(=Nc3ccc(F)cc3)NC2=O)cc1 (stereo unspecified)	5%	-11%	2%	-3%	-22%	-12%
COC(=O)C1CCN(C(=O)c2oc3c(Cl)cc(C)cc3c2C)CC1	?	0.79µM*	0.63µM*	.	.	11µM*
Cc1ncc(CO)c(/C=N/NC(=O)c2ccc(O)cc2)c1O	0%	-4%	-1%	3%	?	?
CCN(CC)C(=O)c1sc2c(c1C)c(=O)n(-c1ccccc1)c(=O)n2CC(=O)N(CC)c1cccc(C)c1	.	.	.	.	.	3%
Cc1ccc(C(=O)CN2C(=O)c3ccccc3S2(=O)=O)cc1	-6%	-37%	-40%	.	.	?
Fc1c(F)c(F)c(SCn2cc(Br)cn2)c(F)c1F	0%	-1%	2%	.	.	-1%
O=C(Nc1ccc(Br)cc1F)c1ccc2c(c1)OCCO2	?	0.28µM*	0.13µM*	.	.	0.54µM*
CCC(=O)N1CC2(CC(c3cccc(NC(=O)COc4ccc(Cl)cc4)c3)=NO2)C[C@@H]1C(N)=O (stereo partly specified)	-3%	2%	-2%	.	.	17µM*
Cc1ccc(OCc2nnc(SCC(=O)N3C(C)CCCC3C)o2)cc1 (stereo unspecified)	-4%	-2%	1%	.	.	-11%
Cc1ccc(NC(=O)CSc2ccc(-c3ccccn3)nn2)cc1	?	0%	2%	0%	-39%	-15%
Cc1cc(NS(=O)(=O)c2cc(Cl)sc2Cl)no1	-3%	-5%	1%	.	.	-2%
Cn1c(SCc2ccccc2)nnc1-c1cnccn1	20%	18%	6.3µM*	-2%	8%	-18%
